Results published in PubChem BioAssay AID1159580 (chemical genetic matrix, 2015).
Among all 5,500 compounds or so, about 2,000 (36%) were called active. Another 18% or so got no clear call; they are omitted. Cut-off read from the data, not from the text of the source: active = normalized growth mostly below about 0.91 (no sharp cut-off); inconclusive = no clear call, values can overlap the other calls; inactive = mostly above about 0.92. The list shows a part of the results.

Experiment: chemical genetic growth profiling, strain panel (AID 1159580);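 note: tested at 20 µM; growth read once vehicle control cultures reached saturation at 30 °C; 1 = growth at the plate median or of vehicle wells; lower values mean less growth of the strain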
Settings: growth OD
[1] = S. cerevisiae deletion strains, locus YAL013W, strain DEP1, active compounds read low
[2] = S. cerevisiae deletion strains, locus YBR229C, strain ROT2, active compounds read low
[3] = S. cerevisiae deletion strains, locus YDL101C, strain DUN1, active compounds read low
[4] = S. cerevisiae deletion strains, locus YDR150W, strain NUM1, active compounds read low
[5] = S. cerevisiae deletion strains, locus YEL061C, strain CIN8, active compounds read low
[6] = S. cerevisiae deletion strains, locus YGR078C, strain PAC10, active compounds read low
[7] = S. cerevisiae deletion strains, locus YHR030C, strain SLT2, active compounds read low
[8] = S. cerevisiae deletion strains, locus YHR087W, strain rtc3, active compounds read low
[9] = S. cerevisiae deletion strains, locus YJL187C, strain SWE1, active compounds read low
[10] = S. cerevisiae deletion strains, locus YJR043C, strain POL32, active compounds read low
[11] = S. cerevisiae deletion strains, locus YJR075W, strain HOC1, active compounds read low
[12] = S. cerevisiae deletion strains, locus YKL190W, strain CNB1, active compounds read low
[13] = S. cerevisiae deletion strains, locus YLR039C, strain RIC1, active compounds read low
[14] = S. cerevisiae deletion strains, locus YLR058C, strain SHM2 (second series), active compounds read low
[15] = S. cerevisiae deletion strains, locus YLR085C, strain ARP6, active compounds read low
[16] = S. cerevisiae deletion strains, locus YLR262C, strain YPT6, active compounds read low
[17] = S. cerevisiae deletion strains, locus YML094W, strain GIM5, active compounds read low
[18] = S. cerevisiae deletion strains, locus YMR219W, strain ESC1, active compounds read low
[19] = S. cerevisiae deletion strains, locus YMR263W, strain SAP30, active compounds read low
[20] = S. cerevisiae deletion strains, locus YMR307W, strain GAS1, active compounds read low
[21] = S. cerevisiae deletion strains, locus YNL153C, strain GIM3, active compounds read low
[22] = S. cerevisiae deletion strains, locus YNL298W, strain CLA4 (second series), active compounds read low
[23] = S. cerevisiae deletion strains, locus YNL322C, strain KRE1, active compounds read low
[24] = S. cerevisiae deletion strains, locus YNR030W, strain Alg12, active compounds read low
[25] = S. cerevisiae deletion strains, locus YPL055C, strain LGE1, active compounds read low
[26] = S. cerevisiae deletion strains, locus YPL241C, strain CIN2, active compounds read low
[27] = S. cerevisiae deletion strains, locus YPR135W, strain CTF4, active compounds read low
[28] = S. cerevisiae strains, strain wild type, active compounds read low
[29] = S. cerevisiae deletion strains, locus YNL128W, strain TEP1, active compounds read low
[30] = S. cerevisiae deletion strains, locus YOL006C, strain TOP1, active compounds read low

Measured: normalized growth

NC(N)=NC(N)=Nc1cc(C(F)(F)F)cc(C(F)(F)F)c1
inactive: [1] 1 | [2] 0.999 | [3] 0.992 | [4] 0.998 | [5] 1.02 | [6] 0.995 | [7] 0.983 | [8] 0.99 | [9] 1 | [10] 1.01 | [11] 0.977 | [12] 1.01 | [13] 1.01 | [14] 1.01 | [15] 1.03 | [16] 1.01 | [17] 0.956 | [18] 1 | [19] 1.01 | [20] 0.963 | [21] 0.993 | [22] 0.988 | [23] 0.987 | [24] 1.01 | [25] 0.999 | [26] 1.12 | [27] 1 | [28] 1.01

NC(=NS(=O)(=O)c1cc(C(F)(F)F)cc(C(F)(F)F)c1)c1cccs1
inactive: [1] 0.975 | [2] 0.977 | S. cerevisiae deletion strains, locus YCL061C, strain MRC1, active compounds read low 0.996 | [3] 0.994 | S. cerevisiae deletion strains, locus YDL134C, strain PPH21, active compounds read low 0.984 | [4] 0.969 | [5] 0.934 | [6] 0.963 | [7] 0.975 | [8] 1.01 | [9] 0.987 | [10] 0.957 | [14] 0.967 | [15] 0.928 | [17] 0.927 | [18] 0.982 | [19] 0.978 | [29] 1 | [21] 0.991 | [22] 0.933 | [23] 0.977 | [24] 0.942 | [30] 0.949 | [25] 0.9 | [26] 0.946 | [27] 0.877 | [28] 0.978
active: [11] 0.89 | [13] 0.561 | [16] 0.578

c1ccc2c3c([nH]c2c1)CNCC3
inactive: S. cerevisiae deletion strains, locus YBR021W, strain FUR4, active compounds read low 1.01 | [2] 0.999 | S. cerevisiae deletion strains, locus YCL029C, strain bik1, active compounds read low 1.02 | S. cerevisiae deletion strains, locus YDL035C, strain GPR1, active compounds read low 0.991 | S. cerevisiae deletion strains, locus YDL074C, strain BRE1, active compounds read low 1.01 | [3] 1.01 | S. cerevisiae deletion strains, locus YDL185W, strain tfp1, active compounds read low 1.01 | S. cerevisiae deletion strains, locus YDL192W, strain arf1, active compounds read low 0.997 | S. cerevisiae deletion strains, locus YDR101C, strain arx1, active compounds read low 1.02 | [4] 1 | S. cerevisiae deletion strains, locus YDR162C, strain NBP2, active compounds read low 0.965 | S. cerevisiae deletion strains, locus YDR318W, strain mcm21, active compounds read low 0.979 | S. cerevisiae deletion strains, locus YDR388W, active compounds read low 0.997 | S. cerevisiae deletion strains, locus YDR502C, strain sam2, active compounds read low 1.01 | [5] 0.997 | S. cerevisiae deletion strains, locus YER110C, active compounds read low 1 | S. cerevisiae deletion strains, locus YER155C, strain BEM2, active compounds read low 1.01 | S. cerevisiae deletion strains, locus YER167W, strain BCK2, active compounds read low 0.999 | S. cerevisiae deletion strains, locus YGL078C, strain dbp3, active compounds read low 0.997 | S. cerevisiae deletion strains, locus YGL086W, strain mad1, active compounds read low 1.02 | S. cerevisiae deletion strains, locus YGL248W, strain PDE1, active compounds read low 0.994 | [6] 1 | S. cerevisiae deletion strains, locus YGR135W, strain pre9, active compounds read low 0.97 | S. cerevisiae deletion strains, locus YGR252W, strain gcn5, active compounds read low 0.906 | [7] 1 | S. cerevisiae deletion strains, locus YHR079C, strain IRE1 (second series), active compounds read low 1.01 | S. cerevisiae deletion strains, locus YHR094C, strain hxt1, active compounds read low 1 | S. cerevisiae deletion strains, locus YHR129C, strain ARP1, active compounds read low 1.01 | S. cerevisiae deletion strains, locus YHR200W, strain rpn10, active compounds read low 1 | S. cerevisiae deletion strains, locus YIL066C, strain RNR3, active compounds read low 1 | S. cerevisiae deletion strains, locus YIL073C, strain SPO22, active compounds read low 1.05 | S. cerevisiae deletion strains, locus YIL125W, strain kgd1, active compounds read low 1.02 | S. cerevisiae deletion strains, locus YIR030C, strain dcg1, active compounds read low 1.01 | S. cerevisiae deletion strains, locus YJL095W, strain BCK1, active compounds read low 0.987 | S. cerevisiae deletion strains, locus YJL134W, strain LCB3, active compounds read low 0.999 | S. cerevisiae deletion strains, locus YJL168C, strain set2, active compounds read low 1 | S. cerevisiae deletion strains, locus YJL187C, strain SWE1 (second series), active compounds read low 0.997 | [10] 1.01 | S. cerevisiae deletion strains, locus YKL009W, strain mrt4, active compounds read low 1.01 | S. cerevisiae deletion strains, locus YKL068W, active compounds read low 1 | S. cerevisiae deletion strains, locus YKL085W, strain MDH1 (second series), active compounds read low 1 | S. cerevisiae deletion strains, locus YKL085W, strain MDH1, active compounds read low 1 | [12] 1 | S. cerevisiae deletion strains, locus YKR001C, strain vps1, active compounds read low 1.02 | [13] 1.01 | S. cerevisiae deletion strains, locus YLR058C, strain SHM2, active compounds read low 0.985 | S. cerevisiae deletion strains, locus YLR102C, strain apc9, active compounds read low 1 | [16] 0.993 | S. cerevisiae deletion strains, locus YLR268W, strain sec22, active compounds read low 1.03 | S. cerevisiae deletion strains, locus YLR330W, strain CHS5, active compounds read low 1.01 | S. cerevisiae deletion strains, locus YLR342W, strain FKS1 (second series), active compounds read low 0.976 | S. cerevisiae deletion strains, locus YLR371W, strain rom2, active compounds read low 1.02 | S. cerevisiae deletion strains, locus YLR418C, strain cdc73, active compounds read low 0.96 | S. cerevisiae deletion strains, locus YML016C, strain PPZ1, active compounds read low 0.997 | S. cerevisiae deletion strains, locus YML032C, strain rad52, active compounds read low 0.966 | S. cerevisiae deletion strains, locus YML124C, strain tub3, active compounds read low 0.996 | S. cerevisiae deletion strains, locus YMR078C, strain ctf18, active compounds read low 1.02 | S. cerevisiae deletion strains, locus YMR223W, strain ubp8, active compounds read low 0.972 | [19] 1 | [20] 1.02 | S. cerevisiae deletion strains, locus YNL067W, strain RPL9B, active compounds read low 1 | [29] 1.01 | [21] 0.997 | S. cerevisiae deletion strains, locus YNL233W, strain BNI4, active compounds read low 1 | S. cerevisiae deletion strains, locus YNL250W, strain rad50, active compounds read low 1.01 | S. cerevisiae deletion strains, locus YNL271C, strain bni1, active compounds read low 1.01 | S. cerevisiae deletion strains, locus YNL298W, strain CLA4, active compounds read low 0.99 | S. cerevisiae deletion strains, locus YNL307C, strain MCK1, active compounds read low 1.01 | S. cerevisiae deletion strains, locus YNR052C, strain pop2, active compounds read low 0.971 | [30] 1.06 | S. cerevisiae deletion strains, locus YOL012C, strain htz1 0.744 | S. cerevisiae deletion strains, locus YOL147C, strain pex11, active compounds read low 1 | S. cerevisiae deletion strains, locus YOR061W, strain CKA2, active compounds read low 0.998 | S. cerevisiae deletion strains, locus YOR069W, strain VPS5, active compounds read low 1 | S. cerevisiae deletion strains, locus YOR136W, strain idh2, active compounds read low 1.02 | S. cerevisiae deletion strains, locus YOR144C, strain elg1, active compounds read low 1.01 | S. cerevisiae deletion strains, locus YOR184W, strain ser1, active compounds read low 1 | S. cerevisiae deletion strains, locus YOR316C, strain cot1, active compounds read low 1.01 | [25] 0.983 | [26] 0.988 | S. cerevisiae deletion strains, locus YPR119W, strain clb2, active compounds read low 1.01 | S. cerevisiae deletion strains, locus YPR141C, strain kar3, active compounds read low 1.01 | S. cerevisiae deletion strains, locus YPR163C, strain tif3, active compounds read low 1.01 | S. cerevisiae deletion strains, locus YPR167C, strain met16, active compounds read low 0.992 | S. cerevisiae deletion strains, strain wtn01, active compounds read low 1.03 | [28] 0.989
